This note sets out measurements from PubChem BioAssay.

Assay [1] can be described thus: antimalarial activity against Dd2 strain (AID 2302;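 active means growth inhibition above 50% at the single 2 µM test dose, taken to imply half-maximal potency below 2 µM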;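 further: 0% = DMSO untreated growth and 100% = chloroquine plus artemisinin killed control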). The settings on record: P. falciparum Dd2 in RBCs, LDH growth readout, 72 h; at 2 µM; hits give high values.
Assay [2] is described as follows: HepG2 cytotoxicity, primary screen, cytotoxicity control for P. falciparum antimalarial project, cell-based, ATP luminescence (AID 2303;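 active means inhibition above 50%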;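 further: 0% = DMSO wells and 100% = digitonin-killed cells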). The settings on record: HepG2 viability, 24-48 h, at 10 µM, hits give high values.
For assay [3], the target named is L-lactate dehydrogenase (Plasmodium falciparum (isolate CDC / Honduras)) (UniProt Q27743). The assay can be described thus: PfLDH activity inhibition – cell lysate, 3D7 strain, counter-screen for P. falciparum growth inhibition project (AID 2304).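 Further: 0% = vehicle and 100% = reference inhibitor.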 The following applies: P. falciparum 3D7 crude extract, LDH APAD/NBT absorbance; at 2 µM; hits give high values. On the technique in general: Counterscreens check selectivity or assay interference.

Assay [4] is described as follows: inhibition of 3D7 malaria parasite growth – strain 3D7 (AID 2306).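 Further: 0% = DMSO wells and 100% = chloroquine plus artemisinin control wells.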 The settings on record: P. falciparum 3D7 erythrocytic growth, LDH absorbance, 72 h; at 2 µM; hits give high values.
Assay [5] has as its target Calcium-dependent protein kinase 1 (Plasmodium falciparum (isolate 3D7)) (UniProt P62344). Briefly: PfCDPK1 kinase inhibitors, biochemical, TCAMS library (AID 1159585; cut-off not given, nearly all actives have IC50 up to about 0.98 µM;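 further: inhibitors leave more ATP so luminescence rises with inhibition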). The following applies: recombinant PfCDPK1, Kinase-Glo ATP depletion luminescence. A general note: In Kinase-Glo more light means more ATP remaining.
Assay [6] concerns the target Plasmodium falciparum protein kinase 6 (PK6, PF3D7_1337100) (UniProt Q8IDW1). Briefly: PfPK6 kinase inhibitors, biochemical, TCAMS library (AID 1159586). The settings on record: recombinant PfPK6, Kinase-Glo ATP depletion luminescence.
Assay [7] addresses Protein kinase 7 (PK7), Plasmodium falciparum 3D7 (PF3D7_0213400) (UniProt Q7YTF7). The assay can be described thus: inhibition of Plasmodium PK7 catalytic activity – biochemical, TCAMS antimalarial set, Kinase-Glo luminescence (AID 1159587). The following applies: recombinant PfPK7, Kinase-Glo ATP depletion luminescence.
Assay [8] concerns the target Calcium-dependent protein kinase 4 (Plasmodium falciparum (isolate 3D7)) (UniProt Q8IBS5). The assay can be described thus: PfCDPK4 kinase inhibitors, biochemical, TCAMS library (AID 1159588; cut-off not given, nearly all actives have IC50 up to about 0.91 µM). The settings on record: recombinant PfCDPK4, Kinase-Glo ATP depletion luminescence.

Structures are written as SMILES. Unmarked numbers belong to inactive results. For part of these data: Results with a measured potency or affinity are listed apart. The source made the active and inactive calls. Unless noted, how the calls were made is not given here.

Sequence of L-lactate dehydrogenase (Plasmodium falciparum (isolate CDC / Honduras)) (Q27743 whole entry, looked up): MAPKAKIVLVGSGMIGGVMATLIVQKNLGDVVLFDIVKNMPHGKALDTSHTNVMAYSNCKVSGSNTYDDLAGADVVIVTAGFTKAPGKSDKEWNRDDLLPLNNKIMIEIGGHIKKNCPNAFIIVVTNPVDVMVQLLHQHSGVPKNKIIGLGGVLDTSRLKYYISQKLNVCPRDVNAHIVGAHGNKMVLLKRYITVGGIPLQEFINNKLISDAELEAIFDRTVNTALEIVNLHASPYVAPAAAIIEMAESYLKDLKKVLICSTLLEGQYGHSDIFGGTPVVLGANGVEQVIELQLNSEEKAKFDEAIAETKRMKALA
Sequence of Protein kinase 7 (PK7), Plasmodium falciparum 3D7 (PF3D7_0213400) (Q7YTF7 1-343): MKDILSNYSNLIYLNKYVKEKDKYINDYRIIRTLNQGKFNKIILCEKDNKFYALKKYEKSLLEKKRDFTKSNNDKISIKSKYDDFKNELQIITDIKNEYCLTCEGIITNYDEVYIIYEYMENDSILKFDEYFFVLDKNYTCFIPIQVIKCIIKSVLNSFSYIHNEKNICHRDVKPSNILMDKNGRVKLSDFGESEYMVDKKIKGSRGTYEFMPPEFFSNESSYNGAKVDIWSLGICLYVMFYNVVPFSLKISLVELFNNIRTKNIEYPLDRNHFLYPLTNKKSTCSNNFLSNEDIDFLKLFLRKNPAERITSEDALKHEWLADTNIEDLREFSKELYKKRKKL
Sequence of Calcium-dependent protein kinase 4 (Plasmodium falciparum (isolate 3D7)) (Q8IBS5 whole entry, looked up): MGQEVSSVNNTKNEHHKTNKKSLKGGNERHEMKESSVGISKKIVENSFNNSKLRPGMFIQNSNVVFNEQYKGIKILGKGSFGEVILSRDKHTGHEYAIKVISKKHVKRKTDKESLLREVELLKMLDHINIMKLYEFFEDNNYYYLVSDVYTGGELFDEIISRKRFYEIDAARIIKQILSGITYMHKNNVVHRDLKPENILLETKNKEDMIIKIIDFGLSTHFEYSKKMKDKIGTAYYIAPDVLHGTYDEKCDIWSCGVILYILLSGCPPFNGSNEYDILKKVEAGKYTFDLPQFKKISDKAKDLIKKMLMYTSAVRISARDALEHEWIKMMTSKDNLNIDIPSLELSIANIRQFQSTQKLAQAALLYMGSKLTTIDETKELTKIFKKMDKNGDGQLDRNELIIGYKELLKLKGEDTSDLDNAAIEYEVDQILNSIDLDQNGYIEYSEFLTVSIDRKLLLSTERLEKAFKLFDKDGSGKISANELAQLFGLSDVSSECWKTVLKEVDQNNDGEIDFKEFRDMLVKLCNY
Sequence of Plasmodium falciparum protein kinase 6 (PK6, PF3D7_1337100) (Q8IDW1 1-305): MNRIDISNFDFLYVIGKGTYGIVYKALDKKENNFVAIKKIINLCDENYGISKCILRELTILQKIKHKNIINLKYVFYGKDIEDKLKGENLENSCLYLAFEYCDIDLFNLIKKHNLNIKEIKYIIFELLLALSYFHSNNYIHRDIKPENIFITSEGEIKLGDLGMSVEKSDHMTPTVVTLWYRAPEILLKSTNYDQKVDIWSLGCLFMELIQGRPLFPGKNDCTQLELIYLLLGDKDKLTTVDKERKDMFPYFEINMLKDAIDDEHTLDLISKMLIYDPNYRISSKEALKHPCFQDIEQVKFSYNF
Sequence of Calcium-dependent protein kinase 1 (Plasmodium falciparum (isolate 3D7)) (P62344 whole entry, looked up): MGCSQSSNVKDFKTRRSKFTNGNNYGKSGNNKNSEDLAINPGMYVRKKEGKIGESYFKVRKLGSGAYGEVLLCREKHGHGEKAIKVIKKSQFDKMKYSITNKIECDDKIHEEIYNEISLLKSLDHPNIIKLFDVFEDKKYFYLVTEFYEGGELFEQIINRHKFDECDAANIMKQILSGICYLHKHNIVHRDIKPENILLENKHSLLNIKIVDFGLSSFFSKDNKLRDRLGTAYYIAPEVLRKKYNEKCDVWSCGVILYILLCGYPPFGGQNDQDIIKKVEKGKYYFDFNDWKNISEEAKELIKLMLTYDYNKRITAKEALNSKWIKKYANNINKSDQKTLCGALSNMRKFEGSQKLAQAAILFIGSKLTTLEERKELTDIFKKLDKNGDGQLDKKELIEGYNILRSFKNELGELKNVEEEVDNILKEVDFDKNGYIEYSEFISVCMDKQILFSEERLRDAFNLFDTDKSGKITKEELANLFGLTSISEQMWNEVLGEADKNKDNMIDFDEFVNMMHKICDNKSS

Usually inhibition stands for the change of the read-out against control, counted positive when it falls. For the compound `O=S(=O)(c1cccc(F)c1)c1ccc(Nc2ncnc3cc(Br)sc23)cc1Cl`, the growth inhibition in assay [1] was 11%; in assay [4] it was 86% (active). Moreover, the values for the inhibition in assay [2] and in assay [3] were 20% and -2%, respectively. Moreover, the result in assay [5], in assay [6], in assay [7] and in assay [8] was inactive.

In the case of `CCOC(=O)NCC(=O)Nc1cccc(-c2cccc(-c3nc4c(C)cccc4[nH]3)c2)c1`, the figures for the growth inhibition in assay [1] and in assay [4] were 35% and 88% (active), respectively. Further, the inhibition in assay [2] is 14%; in assay [3], 1%. Further, the outcome in assay [5], in assay [6], in assay [7] and in assay [8] was inactive.

In the case of `COc1ccc2nccc(NN=Cc3cccc(C)n3)c2c1`, the growth inhibition in assay [1] is 99% (active); in assay [4], 100% (active). In addition, the inhibition in assay [2] is 16%; in assay [3], 3%. The outcome in assay [5], in assay [6], in assay [7] and in assay [8] was inactive.

On to `CCCCCN1CCC(NS(=O)(=O)c2ccc(C(=O)Nc3cccc(C(F)(F)F)c3)cc2)C1` (stereo not drawn), for which the growth inhibition is 0% in assay [1] and 94% (active) in assay [4]. Moreover, the inhibition in assay [2] was 14%; in assay [3], -9%. Besides, the result in assay [5], in assay [6], in assay [7] and in assay [8] was inactive.

On to `COc1ccc(C2(CNCC(O)c3cccc([N+](=O)[O-])c3)CCCC2)cc1OC` (stereo not drawn), for which the growth inhibition in assay [1] is 85% (active); in assay [4] it was 93% (active). In addition, the inhibition is 10% in assay [2] and 5% in assay [3]. For the same compound, the outcome in assay [5], in assay [6], in assay [7] and in assay [8] was inactive.

In the case of `O=C(c1c(-c2[nH]c3ccccc3c2C(=O)C(F)(F)F)[nH]c2ccccc12)C(F)(F)F`, the results for the growth inhibition in assay [1] and in assay [4] were 99% (active) and 97% (active), respectively. The inhibition in assay [2] was 18%; in assay [3] it was 3%. For the same compound, the result in assay [5], in assay [6], in assay [7] and in assay [8] was inactive.

As for `COc1cccc(-c2csc(C(=O)NCC3CCN(Cc4ccc(C(C)(C)C)cc4)C3)c2)c1` (stereo not drawn), the results for the growth inhibition in assay [1] and in assay [4] were 10% and 95% (active), respectively. For the same compound, the inhibition in assay [2] is 30%; in assay [3], -2%. Moreover, the outcome in assay [5], in assay [6], in assay [7] and in assay [8] was inactive.

For `CCCCCCN1CCC(NCc2ccc(Cl)cc2)CC1`, the figures for the growth inhibition in assay [1] and in assay [4] were 9% and 98% (active), respectively. Also, the values for the inhibition in assay [2] and in assay [3] were 19% and -7%, respectively. Besides, the result in assay [5], in assay [6], in assay [7] and in assay [8] was inactive.

On to `O=c1ccc2ccc(F)c3c2n1CC3CN1CCC(NCc2ccc(-c3cccc(Cl)c3)nc2)CC1` (stereo not drawn), for which the growth inhibition was 33% in assay [1] and 96% (active) in assay [4]. The inhibition was 16% in assay [2] and 3% in assay [3]. Further, the outcome in assay [5], in assay [6], in assay [7] and in assay [8] was inactive.

Turning to `CC(=O)Nc1sc(C)c(C)c1CN1CCc2ccccc2C1`, the figures for the growth inhibition in assay [1] and in assay [4] were 94% (active) and 93% (active), respectively. Besides, the inhibition in assay [2] is -8%; in assay [3], 1%. Further, the result in assay [5], in assay [6], in assay [7] and in assay [8] was inactive.

Take `CC(C)CCCC(C)(C)NC[C@@H](O)[C@H](Cc1ccccc1)NC(=O)c1cccc(CCC2CC2)c1`: the growth inhibition in assay [1] is 52% (active); in assay [4], 98% (active). Further, the figures for the inhibition in assay [2] and in assay [3] were 100% (active) and 0%, respectively. Also, the outcome in assay [5], in assay [6], in assay [7] and in assay [8] was inactive.

With `c1ccc(CN2CCC(NCc3ccccc3-c3ccc(CNC4CCCC4)cc3)CC2)cc1`, the growth inhibition in assay [1] is 33%; in assay [4], 102% (active). In addition, the results for the inhibition in assay [2] and in assay [3] were 38% and 1%, respectively. Moreover, the result in assay [5], in assay [6], in assay [7] and in assay [8] was inactive.

Consider `COc1ccc(-c2cccc(NC(=O)c3cccc(C#N)c3)c2)cc1CN(C)CCN(C)C`, for which the results for the growth inhibition in assay [1] and in assay [4] were 21% and 99% (active), respectively. The inhibition was -5% in assay [2] and 3% in assay [3]. The result in assay [5], in assay [6], in assay [7] and in assay [8] was inactive.

On to `CCc1cn(CCS(C)(=O)=O)c2ccc(C(=O)N[C@@H](Cc3ccccc3)[C@H](O)CNC(C)(C)CCCC(C)C)cc12`, for which the growth inhibition in assay [1] was 96% (active); in assay [4] it was 87% (active). Further, the inhibition is 16% in assay [2] and -7% in assay [3]. For the same compound, the result in assay [5], in assay [6], in assay [7] and in assay [8] was inactive.

For the compound `CC(C)S(=O)(=O)N1CCN(Cc2ccc3c(c2)nc(NC(=O)c2ccsc2)n3C[C@H](O)c2ccccc2)CC1`, the results for the growth inhibition in assay [1] and in assay [4] were 72% (active) and 91% (active), respectively. Also, the inhibition is 56% (active) in assay [2] and 0% in assay [3]. Moreover, the outcome in assay [5], in assay [6], in assay [7] and in assay [8] was inactive.

Consider `O=C(c1cc(C(=O)Nc2ccccc2)c(=O)n(-c2ccccc2)c1)c1cc(Cl)ccc1O`, for which the growth inhibition in assay [1] is 95% (active); in assay [4], 100% (active). The figures for the inhibition in assay [2] and in assay [3] were 9% and -1%, respectively. In addition, the outcome in assay [5], in assay [6], in assay [7] and in assay [8] was inactive.

For the compound `COC(=O)Cn1c2ccccc2c2c(N)c(C(=O)OC)c(C)nc21`, the growth inhibition is 1% in assay [1] and 93% (active) in assay [4]. The inhibition in assay [2] is 0%; in assay [3], 4%. In addition, the outcome in assay [5], in assay [6], in assay [7] and in assay [8] was inactive.

On to `O=C(Nc1ccc(OC(F)(F)F)cc1)Nc1ccc([N+](=O)[O-])cc1`, for which the growth inhibition in assay [1] and in assay [4] was 100% (active) each time. The inhibition is 41% in assay [2] and 3% in assay [3]. The outcome in assay [5], in assay [6], in assay [7] and in assay [8] was inactive.

In the case of `CS(=O)(=O)c1ccccc1CNC(=O)c1cccc(-c2ccc(-c3nc4ccc(C(F)(F)F)cc4[nH]3)cc2)c1`, the growth inhibition in assay [1] is 7%; in assay [4] it was 95% (active). Further, the inhibition was 86% (active) in assay [2] and 3% in assay [3]. Moreover, the result in assay [5], in assay [6], in assay [7] and in assay [8] was inactive.

`O=C(NCC(CCCN1CCC(c2c[nH]c3ccccc23)CC1)c1ccccc1)Nc1ccc(Cl)c(Cl)c1` (stereo not drawn): the growth inhibition is 64% (active) in assay [1] and 101% (active) in assay [4]. The inhibition was 38% in assay [2] and 1% in assay [3]. The outcome in assay [5], in assay [6], in assay [7] and in assay [8] was inactive.

Turning to `CCN(CCCN1CCCCC1)c1cc(C)nc(Nc2ccc(C)c(C)c2)n1`, the figures for the growth inhibition in assay [1] and in assay [4] were 60% (active) and 101% (active), respectively. In addition, the inhibition in assay [2] was 30%; in assay [3], -3%. The result in assay [5], in assay [6], in assay [7] and in assay [8] was inactive.
